Assay results: the supplement of paper PMC12067093, “Discovery and optimisation of a covalent ligand for TRIM25 and its application to targeted protein ubiquitination” (Chemical Science, 2025)
Targets with the largest changes are over-represented here; the source holds about 21,000 in all.

Legend:
[1] = compound: CC1Cc2ccccc2N1C(=O)C1CCCN(C1)C(=O)CCl (mixture of isomers) [TRIM25 ligand 11 (diastereomer mixture)]; test: probe-labelled cysteine peptide fold change vs DMSO (competition) (log2 fold change); higher = less target engagement (more negative = stronger competition); settings: THP-1, incubation time: 4 h
compound 10 = compound: Cc1cc(ccc1-c1ccccc1)C(=O)N1CCCN(CC1)C(=O)CCl [compound 10]; test: as above; settings: THP-1, incubation time: 4 h

Chain of UniProt Q8N302 (Q8N302 whole entry, looked up): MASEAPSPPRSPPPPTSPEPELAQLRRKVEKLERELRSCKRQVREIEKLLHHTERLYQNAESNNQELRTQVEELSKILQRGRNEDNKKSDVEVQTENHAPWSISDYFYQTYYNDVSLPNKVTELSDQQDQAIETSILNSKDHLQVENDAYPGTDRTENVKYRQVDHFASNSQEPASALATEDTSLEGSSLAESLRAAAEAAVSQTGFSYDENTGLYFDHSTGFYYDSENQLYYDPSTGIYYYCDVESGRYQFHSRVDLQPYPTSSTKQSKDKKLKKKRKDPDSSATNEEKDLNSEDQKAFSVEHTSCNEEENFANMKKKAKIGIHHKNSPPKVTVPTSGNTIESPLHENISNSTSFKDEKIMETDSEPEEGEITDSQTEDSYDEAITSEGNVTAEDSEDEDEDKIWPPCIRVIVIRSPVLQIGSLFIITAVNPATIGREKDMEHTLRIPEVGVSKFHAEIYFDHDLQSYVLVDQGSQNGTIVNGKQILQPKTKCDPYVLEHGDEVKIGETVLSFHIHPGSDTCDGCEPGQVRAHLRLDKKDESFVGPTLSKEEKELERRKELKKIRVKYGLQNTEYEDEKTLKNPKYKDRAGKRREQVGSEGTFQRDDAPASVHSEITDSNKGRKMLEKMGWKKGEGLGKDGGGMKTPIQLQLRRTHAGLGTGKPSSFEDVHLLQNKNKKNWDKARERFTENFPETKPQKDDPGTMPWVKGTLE
Chain of UniProt P25490 (P25490 whole entry, looked up): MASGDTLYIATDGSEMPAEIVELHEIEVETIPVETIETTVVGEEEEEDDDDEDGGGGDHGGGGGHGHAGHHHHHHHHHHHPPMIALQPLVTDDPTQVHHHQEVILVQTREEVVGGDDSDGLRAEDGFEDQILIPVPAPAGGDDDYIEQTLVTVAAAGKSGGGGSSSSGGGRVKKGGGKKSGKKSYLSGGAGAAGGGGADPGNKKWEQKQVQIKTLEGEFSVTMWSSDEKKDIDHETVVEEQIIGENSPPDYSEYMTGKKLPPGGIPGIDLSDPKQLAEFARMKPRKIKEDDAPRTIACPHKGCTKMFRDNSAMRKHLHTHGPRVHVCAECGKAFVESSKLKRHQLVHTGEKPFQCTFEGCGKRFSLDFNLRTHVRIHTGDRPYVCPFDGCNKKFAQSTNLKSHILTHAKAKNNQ
Chain of UniProt O95218 (O95218 whole entry, looked up): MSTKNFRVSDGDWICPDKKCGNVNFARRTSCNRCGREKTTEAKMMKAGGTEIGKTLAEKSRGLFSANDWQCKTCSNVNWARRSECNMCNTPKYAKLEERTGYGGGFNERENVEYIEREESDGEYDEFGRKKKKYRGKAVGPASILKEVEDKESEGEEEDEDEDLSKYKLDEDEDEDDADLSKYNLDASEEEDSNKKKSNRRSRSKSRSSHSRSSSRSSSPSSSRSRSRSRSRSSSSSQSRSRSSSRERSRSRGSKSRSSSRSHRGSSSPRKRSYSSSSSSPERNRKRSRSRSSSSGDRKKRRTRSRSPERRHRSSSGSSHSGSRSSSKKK
Chain of UniProt Q96QU8 (Q96QU8 whole entry, looked up): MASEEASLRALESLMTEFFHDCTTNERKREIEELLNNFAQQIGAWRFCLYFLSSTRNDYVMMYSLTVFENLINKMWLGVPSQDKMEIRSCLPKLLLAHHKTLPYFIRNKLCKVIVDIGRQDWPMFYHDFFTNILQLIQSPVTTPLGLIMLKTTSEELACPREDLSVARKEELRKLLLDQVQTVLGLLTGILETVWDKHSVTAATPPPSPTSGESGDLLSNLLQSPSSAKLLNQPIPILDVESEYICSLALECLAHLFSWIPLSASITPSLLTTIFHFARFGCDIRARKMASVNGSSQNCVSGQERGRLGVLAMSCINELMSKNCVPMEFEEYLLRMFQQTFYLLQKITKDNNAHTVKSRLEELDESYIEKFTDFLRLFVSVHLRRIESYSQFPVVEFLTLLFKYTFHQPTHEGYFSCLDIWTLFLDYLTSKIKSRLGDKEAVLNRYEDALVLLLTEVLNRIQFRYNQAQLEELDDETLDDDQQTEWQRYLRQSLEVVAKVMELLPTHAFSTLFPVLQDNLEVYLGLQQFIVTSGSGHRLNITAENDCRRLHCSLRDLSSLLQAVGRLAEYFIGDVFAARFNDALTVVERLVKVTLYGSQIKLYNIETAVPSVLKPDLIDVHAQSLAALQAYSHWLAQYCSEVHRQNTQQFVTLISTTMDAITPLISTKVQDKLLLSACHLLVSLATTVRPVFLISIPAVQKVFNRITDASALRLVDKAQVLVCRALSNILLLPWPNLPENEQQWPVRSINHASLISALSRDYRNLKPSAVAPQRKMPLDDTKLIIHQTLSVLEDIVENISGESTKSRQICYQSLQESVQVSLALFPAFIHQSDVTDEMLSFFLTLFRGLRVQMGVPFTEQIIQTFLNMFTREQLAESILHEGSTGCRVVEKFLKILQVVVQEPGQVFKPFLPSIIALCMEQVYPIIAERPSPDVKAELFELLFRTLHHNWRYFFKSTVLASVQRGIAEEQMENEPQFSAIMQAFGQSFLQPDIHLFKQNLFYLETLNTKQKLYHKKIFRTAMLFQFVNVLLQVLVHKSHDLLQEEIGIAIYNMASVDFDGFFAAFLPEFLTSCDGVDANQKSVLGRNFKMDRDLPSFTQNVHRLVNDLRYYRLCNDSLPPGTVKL
Chain of UniProt Q9NUD5 (Q9NUD5 whole entry, looked up): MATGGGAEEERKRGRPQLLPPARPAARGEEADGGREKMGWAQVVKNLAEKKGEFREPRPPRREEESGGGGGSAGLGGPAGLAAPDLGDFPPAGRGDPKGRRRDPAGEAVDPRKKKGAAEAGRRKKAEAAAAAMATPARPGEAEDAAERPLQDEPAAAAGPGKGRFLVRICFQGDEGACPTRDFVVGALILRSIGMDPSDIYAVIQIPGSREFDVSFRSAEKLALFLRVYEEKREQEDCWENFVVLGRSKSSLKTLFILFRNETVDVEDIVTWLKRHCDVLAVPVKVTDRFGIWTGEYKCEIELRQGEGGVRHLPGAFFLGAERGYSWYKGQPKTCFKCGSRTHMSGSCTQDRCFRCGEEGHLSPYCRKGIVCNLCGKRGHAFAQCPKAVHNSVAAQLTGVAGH
Chain of UniProt Q5VV52 (Q5VV52 whole entry, looked up): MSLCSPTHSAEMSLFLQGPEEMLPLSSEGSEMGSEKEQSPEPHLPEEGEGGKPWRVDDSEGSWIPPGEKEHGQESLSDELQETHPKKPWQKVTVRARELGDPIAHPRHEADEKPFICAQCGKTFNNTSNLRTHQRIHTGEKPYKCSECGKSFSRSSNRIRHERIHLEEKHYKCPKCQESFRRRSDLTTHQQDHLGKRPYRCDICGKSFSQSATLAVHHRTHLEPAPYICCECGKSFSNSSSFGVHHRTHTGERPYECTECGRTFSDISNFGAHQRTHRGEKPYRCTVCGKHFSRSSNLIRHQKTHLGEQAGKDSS
Chain of UniProt P36508 (P36508 whole entry, looked up): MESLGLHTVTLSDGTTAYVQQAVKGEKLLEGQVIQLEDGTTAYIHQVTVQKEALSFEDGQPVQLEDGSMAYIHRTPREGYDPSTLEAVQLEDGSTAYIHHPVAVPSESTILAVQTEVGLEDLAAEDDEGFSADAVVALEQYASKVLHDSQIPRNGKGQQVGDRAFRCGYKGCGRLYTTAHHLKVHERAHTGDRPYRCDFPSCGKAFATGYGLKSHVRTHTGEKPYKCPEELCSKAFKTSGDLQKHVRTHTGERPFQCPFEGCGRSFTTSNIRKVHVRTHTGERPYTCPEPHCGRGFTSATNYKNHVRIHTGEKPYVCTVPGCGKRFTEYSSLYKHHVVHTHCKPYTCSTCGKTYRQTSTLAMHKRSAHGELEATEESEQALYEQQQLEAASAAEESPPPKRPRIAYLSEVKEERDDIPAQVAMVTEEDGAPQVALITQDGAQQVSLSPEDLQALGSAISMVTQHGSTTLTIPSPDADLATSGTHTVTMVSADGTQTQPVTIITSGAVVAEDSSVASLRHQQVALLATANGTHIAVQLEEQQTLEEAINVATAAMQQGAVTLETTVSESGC
Chain of UniProt O75362 (O75362 whole entry, looked up): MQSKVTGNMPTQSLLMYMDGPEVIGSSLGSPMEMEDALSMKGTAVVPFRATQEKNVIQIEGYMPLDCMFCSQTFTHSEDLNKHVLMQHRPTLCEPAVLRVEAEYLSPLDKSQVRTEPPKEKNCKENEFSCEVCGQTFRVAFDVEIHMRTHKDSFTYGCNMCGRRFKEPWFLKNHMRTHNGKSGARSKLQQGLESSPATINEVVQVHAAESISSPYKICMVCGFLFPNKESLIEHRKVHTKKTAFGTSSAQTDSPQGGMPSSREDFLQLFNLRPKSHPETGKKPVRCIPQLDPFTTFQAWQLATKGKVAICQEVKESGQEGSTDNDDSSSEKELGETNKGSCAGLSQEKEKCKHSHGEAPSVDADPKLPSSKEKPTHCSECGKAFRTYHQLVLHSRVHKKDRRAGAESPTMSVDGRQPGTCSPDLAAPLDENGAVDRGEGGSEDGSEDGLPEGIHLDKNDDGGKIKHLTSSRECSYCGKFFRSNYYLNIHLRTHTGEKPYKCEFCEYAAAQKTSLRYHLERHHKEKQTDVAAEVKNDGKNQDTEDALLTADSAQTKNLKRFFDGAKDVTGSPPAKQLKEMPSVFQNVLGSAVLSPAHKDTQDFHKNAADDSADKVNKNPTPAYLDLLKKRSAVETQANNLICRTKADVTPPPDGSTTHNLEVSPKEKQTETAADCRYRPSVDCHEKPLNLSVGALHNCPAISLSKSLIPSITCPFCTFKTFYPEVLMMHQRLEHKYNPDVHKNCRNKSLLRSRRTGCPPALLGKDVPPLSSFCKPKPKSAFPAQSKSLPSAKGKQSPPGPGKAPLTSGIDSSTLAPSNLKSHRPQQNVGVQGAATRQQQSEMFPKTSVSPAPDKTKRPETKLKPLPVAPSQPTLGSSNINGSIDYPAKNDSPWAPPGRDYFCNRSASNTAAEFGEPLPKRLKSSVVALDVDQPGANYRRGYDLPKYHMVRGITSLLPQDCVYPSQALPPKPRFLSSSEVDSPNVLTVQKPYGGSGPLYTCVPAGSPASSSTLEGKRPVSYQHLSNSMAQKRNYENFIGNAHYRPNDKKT

Target	probe-labelled cysteine peptide fold change ([1]; 10 µM)	probe-labelled cysteine peptide fold change ([1]; 50 µM)	probe-labelled cysteine peptide fold change (compound 10; 10 µM)	probe-labelled cysteine peptide fold change (compound 10; 50 µM)
A6NIZ1_A6NIZ1_118_VKDTDDVPMILVGNKCDLEDER<|>RAP1B_P61224_118_VKDTDDVPMILVGNKCDLEDER (UniProt P61224+A6NIZ1)	-0.583	-0.426		
AARS_P49588_184+187_DNFWEMGDTGPCGPCSEIHYDR (UniProt P49588)	0.105	-0.0756		
ZNF217_O75362_641_SAVETQANNLICR (UniProt O75362)			-0.181	-0.0706
ADAM15_Q13444_409_ALLDGMGSCLFER (UniProt Q13444)	-0.145	0.146		
WDR48_Q8TAF3_366_GGASIIQCHILNDKR (UniProt Q8TAF3)			0.239	-0.0402
ZZEF1_O43149_728_DTEESVCGATLLLR (UniProt O43149)			-0.0306	-0.17
ZC3H10_Q96K80_140_EEVPICR (UniProt Q96K80)			-0.106	0.152
WDR41_Q9HAD4_291_SNDISIHHFTCDEENVFAAVGR (UniProt Q9HAD4)			0.135	0.418
ZBTB14_O43829_391_PFVCGSCTK (UniProt O43829)			0.104	-0.263
ZNF512_Q96ME7_540_NNEELVVSASCK (UniProt Q96ME7)			0.0455	0.0373
ADD2_P35612_224_CIIHLHTPATAAVSAMK (UniProt P35612)	-0.0204	-0.168		
ADK_P55263_160_SLIANLAAANCYKK (UniProt P55263)	-0.669	-0.408		
XPO6_Q96QU8_324_NCVPMEFEEYLLR (UniProt Q96QU8)			-0.0141	0.145
XPO1_O14980_528_DLLGLCEQKR (UniProt O14980)			-0.248	-1.11
WRN_Q14191_1367_HGPDSGLQPSCDVNK (UniProt Q14191)			-0.126	-0.11
ZC3HAV1_Q7Z2W4_513_VDDHDSEEICLDHLCK (UniProt Q7Z2W4)			0.0207	-0.396
ACADVL_P49748_237_TSAVPSPCGK (UniProt P49748)	-0.126	-0.057		
ZNF280C_Q8ND82_388_ICELSFETEHILLQHMK (UniProt Q8ND82)			0.00547	0.0405
ZNHIT6_Q9NWK9_171_FVGQCIK (UniProt Q9NWK9)			-0.528	-0.0997
AGGF1_Q8N302_494_CDPYVLEHGDEVK (UniProt Q8N302)	0.0808	0.0697		

Target	probe-labelled cysteine peptide fold change ([1]; 10 µM)	probe-labelled cysteine peptide fold change ([1]; 50 µM)	probe-labelled cysteine peptide fold change (compound 10; 10 µM)	probe-labelled cysteine peptide fold change (compound 10; 50 µM)
WDR55_Q9H6Y2_5_TCEERPAEDGSDEEDPDSMEAPTR (UniProt Q9H6Y2)			-0.668	-1.19
ACADS_P16219_109_GCASTGVIMSVNNSLYLGPILK (UniProt P16219)	0.201	0.216		
ACTL6A_O96019_152_LTELMFEHYNIPAFFLCK (UniProt O96019)	-0.0461	0.0154		
WDR77_Q9BQA1_186_DSVFLSCSEDNR (UniProt Q9BQA1)			0.136	0.227
YY1_P25490_390_IHTGDRPYVCPFDGCNK (UniProt P25490)			0.136	0.715
ZNF691_Q5VV52_176_CQESFR (UniProt Q5VV52)			-0.0275	-0.0396
ZC3HAV1_Q7Z2W4_168_QQICNQQPPCSR (UniProt Q7Z2W4)			0.0782	-0.158
ACTN4_O43707_879_RELPPDQAEYCIAR (UniProt O43707)	0.0491	0.0892		
ZCCHC3_Q9NUD5_385_GHAFAQCPK (UniProt Q9NUD5)			0.0381	-0.0115
ZFYVE19_Q96K21_435_CAGCDGDLFCAR (UniProt Q96K21)			0.0027	-0.124
AAAS_Q9NRG9_335_CQTGCWSPDGSR (UniProt Q9NRG9)	0.605	-0.129		
YWHAG_P61981_194_LGLALNYSVFYYEIQNAPEQACHLAK (UniProt P61981)			0.0292	0.41
ZNF76_P36508_292_THTGERPYTCPEPHCGR (UniProt P36508)			0.0197	-0.0549
ZW10_O43264_650_LGIVWQDVLPVNIYCK (UniProt O43264)			0.139	0.206
ZNF598_Q86UK7_867_VCPTCQQVLAHGDASSHQALHAAR (UniProt Q86UK7)			0.228	0.187
WDR3_Q9UNX4_183_WWDLDTQHCFK (UniProt Q9UNX4)			0.0656	0.271
ZMYM2_Q9UBW7_612_LYNFCNSSCVAK (UniProt Q9UBW7)			-0.192	-1.33
ZRANB2_O95218_20_CGNVNFAR (UniProt O95218)			-0.0495	-0.314
ZBTB7A_O95365_490_DGCNGVPSR (UniProt O95365)			0.000157	-0.0775
WDR81_Q562E7_215_GSPACPSLLR (UniProt Q562E7)			-0.185	-0.529
